# Screening results (PubChem)
# SUMO Mot1 rescue: inhibitors of SUMOylation pathway: yeast Mot1-301 growth rescue; hit rate 1% among 320,000; growth rescue, % at 18.8 µM; S. cerevisiae Mot1-301 growth rescue, ATP luminescence, 38.5C; percent above DMSO median, 100 means doubled;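 active means every valid replicate shows activation above 250% relative to neutral control wells; inactive means the rest, any valid replicate at or below 250%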;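 further: OY570 slx delta 5 strain wells were the positive control but not used for scaling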
# CHT inh: inhibitors of human choline transporter CHT. CHT-expressing cells, membrane potential dye, choline response; hits give low values. Q9GZV3. AID 488975. hit rate 0.86% among 310,000. B-score at 10 µM;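 active means B-score over 3 SD under the library average, and starting fluorescence ratio not unusually high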;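 further: choline stimulus applied at its EC90 after an EC20 pre-addition; B-score computed on integrated fluorescence ratio after choline addition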
# Target sequence (Q9GZV3 whole entry, looked up): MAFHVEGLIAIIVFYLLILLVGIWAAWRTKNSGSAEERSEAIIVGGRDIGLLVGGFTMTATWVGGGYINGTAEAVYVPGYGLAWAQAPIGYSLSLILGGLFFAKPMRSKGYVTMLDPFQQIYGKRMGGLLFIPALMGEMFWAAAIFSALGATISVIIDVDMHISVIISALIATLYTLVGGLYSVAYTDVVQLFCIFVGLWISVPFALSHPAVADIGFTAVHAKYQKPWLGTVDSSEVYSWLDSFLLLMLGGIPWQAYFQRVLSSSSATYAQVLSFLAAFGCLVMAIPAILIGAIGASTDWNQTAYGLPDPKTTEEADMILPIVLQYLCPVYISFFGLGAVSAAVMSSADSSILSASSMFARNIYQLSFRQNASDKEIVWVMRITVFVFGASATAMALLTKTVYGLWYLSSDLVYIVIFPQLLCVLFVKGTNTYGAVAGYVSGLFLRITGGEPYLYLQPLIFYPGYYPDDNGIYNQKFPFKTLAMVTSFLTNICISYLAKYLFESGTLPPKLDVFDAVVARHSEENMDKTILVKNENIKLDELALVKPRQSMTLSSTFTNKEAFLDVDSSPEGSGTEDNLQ
# MEKK2 mut-MEK5: signal of MEK5 binding to mutant human MEKK2 PB1 domain. bead flow cytometry, Alexa488-MEK5 binding to MEKK2 mutant. hit rate 0.35% among 290,000. AID 1530. percent response, % at 10 µM; in the data active means percent response above about 24%, passing the limit was not always enough
# MEKK3 PB1 HTS: raises or lowers MEK5 binding to the human MEKK3 PB1 domain. Q99759. binding response (% of control), % at 10 µM. AID 1529. hit rate 1.4% among 290,000. bead-based flow cytometry, Alexa488-MEK5 binding to MEKK3; actives lie on both sides; 0 = blocked by unlabeled MEK5, 100 = vehicle;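 active means binding response more than 3 SD above or below the average of its plate-row segment, actives on both sides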;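 further: Alexa488 bead fluorescence after subtracting the streptavidin-only scavenger bead signal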
# MEKK2 WT-MEK5: raises or lowers MEK5 binding to wildtype human MEKK2 PB1 domain; AID 1531; binding response (% of control), % at 10 µM; Q9Y2U5; bead flow cytometry, Alexa488-MEK5 binding to MEKK2 WT; actives lie on both sides; hit rate 1.1% among 290,000; in the data active means binding response below about 67% or above about 130%
# CHT PAM: allosteric activators of human choline transporter CHT. Q9GZV3. B-score at 10 µM. hit rate 0.49% among 310,000. CHT-expressing cells, membrane potential dye, choline EC20; hits give high values; LV-AA mutant CHT in HEK293 cells. AID 488977;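 active means initial fluorescence not abnormally high and integrated response B-score, plate-corrected, over 3 SD above library mean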
# MEKK2wt confirm: raises or lowers MEK5 binding to wildtype human MEKK2, retest; bead flow cytometry, Alexa488-MEK5 binding to MEKK2 WT; actives lie on both sides; AID 1892; binding response (% of control), % at 10 µM; shares compounds with MEKK3 PB1 HTS; hit rate 2.4% among 5,900; in the data active means binding response below about 16% or above about 210%; inactive means in between
# MEKK2mut-MEK5: signal of MEK5 binding to mutant human MEKK2, retest; shares compounds with MEKK3 PB1 HTS; bead flow cytometry, Alexa488-MEK5 binding to MEKK2 mutant; percent response, % at 10 µM; hit rate 2% among 5,900; AID 1893; in the data active means percent response mostly above about 71%, no sharp cut-off; inactive means mostly below about 38%;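 further: higher means compound restores mutant binding toward wildtype level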
# MEKK3 confirm: MEKK3-MEK5 PB1 inhibition, single concentration confirmation. shares compounds with MEKK3 PB1 HTS. bead flow cytometry, Alexa488-MEK5 binding to MEKK3; hits give low values. binding response (% of control), % at 10 µM. hit rate 1.8% among 5,900. AID 1894;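 active means binding response below 72% of control, or above a set upper limit, though filed actives all read lower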;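 further: 100% = DMSO only wells and 0% = binding blocked by excess unlabeled MEK5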
# An asterisk follows results filed as active; i = inactive; x = not tested or not shown; [ ] = another dose, or the depositor's remark. Compounds with a hit are over-represented: about 4.1% of the library has one in this group of screens.
SMILES,SUMO Mot1 rescue,CHT inh,MEKK2 mut-MEK5,MEKK3 PB1 HTS,MEKK2 WT-MEK5,CHT PAM,MEKK2wt confirm,MEKK2mut-MEK5,MEKK3 confirm
Cc1ccc(/C=C2\SC(=O)N(CCC(=O)N3CCN(C)CC3)C2=O)cc1,i,i,0,106,107,i,x,x,x
CCOc1ccc2nc(C)cc(C(=O)O)c2c1,-8,i,-23,0.0*[inhibitor],-7.0*[inhibitor],i,120,12,100
Cc1ccc(C(=O)C[n+]2ccc(Cc3ccccc3)cc2)cc1,8,i,2,104,106,i,x,x,x
COC(=O)C1=C(C(=O)OC)C(c2ccc(OC)c(OC)c2)c2sc(=O)[nH]c2S1 (stereo not drawn),3,i,-17,55*[inhibitor],60*[inhibitor],i,90,-8,90
Cc1ccc(-c2nc(=S)c3c(n2Cc2cccnc2)CC(C)(C)OC3)cc1,-14,i,2,101,99,i,x,x,x
CC(C)Cn1c(NCCO)nc2ccccc21,3,i,-14,61*[inhibitor],70,i,100,9,101
CCOc1ccc(NC(=O)c2cn(-c3ccc(OCC)cc3)c(=O)c3cc(OC)c(OC)cc23)cc1,-3,i,0,110,107,i,x,x,x
Cc1ccc(NC(=O)CN2C(=O)N/C(=C/c3ccc(C)s3)C2=O)cc1,-6,i,1,129*,104,i,98,0,103
CCOc1ccc(OCCNCc2ccc(OC(C)C(=O)N(C)C)c(OCC)c2)cc1 (stereo not drawn),-5,i,8,101,122,i,x,x,x
Cc1ccc(CN2CCNC(=O)C2CC(=O)NC2CCCCCC2)cc1 (stereo not drawn),0,i,24*,108,127,i,143,36,107
COCCNC(=O)Nc1ccc2nc(-c3cccs3)c(-c3cccs3)nc2c1,13,i,-3,92,67*[inhibitor],i,67,-18,90
COCCN=c1scc(-c2cc(OC)c(OC)c(OC)c2)n1/N=C/c1c(C)[nH]c2ccccc12,-11,i,77*,84,x,i,94,-6,88
CC(=O)c1ccc(OCC(=O)OCC(=O)Nc2sccc2C(N)=O)cc1,-10,x,x,x,x,x,x,x,x
CC(C)[C@H](NC(=O)NCc1cccs1)C(=O)O,3,i,-46,2.0*[inhibitor],2.0*[inhibitor],i,102,8,108
CS(=O)(=O)c1ccc(CNC(=O)C2(C(F)(F)F)C/C(=C\Cc3ccccc3)CCCO2)cc1 (stereo not drawn),5,i,-7,81*[inhibitor],85,i,102,5,104
O=C(/C=C/N1CCN(Cc2ccccc2)CC1)C(F)(F)F,-11,i,-15,62*[inhibitor],69,i,102,1,103
Cc1cc(-c2n[nH]c(=S)n2/N=C/C=C/c2ccccc2)n[nH]1,-5,i,0,153*,105,i,103,10,105
CC1CN(Cc2cc(=O)[nH]c(C3CC3)n2)CC(C)O1 (stereo not drawn),-15,i,-16,2.0*[inhibitor],3.0*[inhibitor],i,106,5,103
CS(=O)(=O)N(CC(=O)NCc1ccccc1)C1CCCCC1,7,i,3,103,105,i,x,x,x
COc1ccc(Cl)cc1S(=O)(=O)N1CCC(C(=O)N2CCOCC2)CC1,135,i,-3,98,100,i,x,x,x
CCOc1ccccc1N/C(=N/c1nc(C)cc(C)n1)NC(=O)Nc1ccc(Cl)c(Cl)c1,7,i,-1,72*[inhibitor],94,i,100,-5,102
